This is an account of results in PubChem BioAssay (NCI).

Values joined by “and” are separate entries in the source; they are usually repeats but may differ in a detail not shown here. Equal values may be shown once. This is part of a sample that, as a whole, favours compounds with a hit. Of some 83,000 tested, about 20% had one in any assay.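 Note: values are percent growth. 100 is the growth of untreated cells, values between 100 and 0 indicate rising inhibition; between -100 and 0 indicates cell death.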 Unmarked numbers belong to inactive results. Active and inactive are the calls of the source.

This assay has as its system CAKI-1 renal. The assay is described as follows: NCI-60 one-dose screen, 48 h (100 = growth as untreated, 0 = no growth, -100 = all killed). The settings on record: 10 µM unless noted. The procedure:
Growth inhibition of the CAKI-1 human tumor cell line is measured as a screen for anti-cancer activity. Cells are grown in 96 well plates and exposed to the test compound for 48 hours. Compounds are tested at a single concentration, which is 10^-5 M for most compounds. The reported endpoint is percent growth (GI% or GIPRCNT), where numbers from 0 - 100% represent growth inhibition, and numbers from -100% - 0 represent cell death. For example, a value of 40 represents 60% growth inhibition. A value of 0 means no net growth occurred over the course of the experiment. A value of -40 indicates 40% of cells at the beginning of the experiment died by the end of the experiment. A value of -100 means all cells are dead at the end of the experiment.
NCI-60 Human Tumor Cell Lines Screen was performed using the standard one-dose NCI protocol, which is described in more detail at https://dtp.cancer.gov/discovery_development/nci-60/default.htm.
Compounds with GIPRCNT values below 10 were considered active. Activity score was based on GIPRCNT using the following formula: […]
Score is 0 for GIPRCNT values of 100 or above, 50 for GIPRCNT values of 0, and 100 for GIPRCNT values of -100.
As for `O=C1C=CC(=O)N1c1ccc2ccccc2c1`, the growth is 53.7% and 83%.
As to `O=C(Oc1ccc(CO[N+](=O)[O-])cc1)c1ccccc1`, the growth is -97% (active).
To `Cc1ccc(C(=O)Nc2nc3c(s2)CN(Cc2ccccc2)CC3)cn1` belongs 65.2%; to `CS(=O)(=O)Nc1cc(-c2ccc3ncnc(Nc4ccc(F)c(Cl)c4)c3c2)cnc1Cl`, 3.33% (active); to `O=C(/C=C\c1ccc(Cl)c(Cl)c1)c1ccccc1`, 96.7% and 89.5%.
Then `CCN(CC)CCOc1ccccc1C`, with 102%.
Regarding `O/N=C(/c1ccccc1)c1ccc2c3c(cccc13)CC2`, the growth was 71.5% and 72.5%.
As for `CC1=C2[C@@H](CC1)[C@]1(C)O[C@@](C(C)C)(C[C@H]1OC(=O)CO)[C@H]2OC(=O)C1CC1c1ccccc1` (stereo not given in full), the growth was 74.1%.
As for `OCc1cc(CN2CCCCC2)c(O)c2ncccc12`, the growth was 13%.
For `C=C(C)[C@@H]1CC[C@]2(C(=O)O)CC[C@]3(C)[C@H](CC[C@@H]4[C@@]5(C)CCC(N)C(C)(C)[C@@H]5CC[C@]43C)[C@@H]12` (stereo not given in full), the growth was 48.6%.
Then `Clc1ccc(CNc2ccc3nc(CCC4CCCCC4)[nH]c3c2)cc1`, with 50.4%; and `CN1CCN(CCNC(=O)c2cccc(CN3c4cccc5c4C(=Cc4cccnc43)N(C)C5=O)c2)CC1`, with 8.78% (active).
Then `CC(=NCc1ccccc1)c1ccc(O)cc1O`, with 107%; and `COC(=O)N/N=C/c1c[n+]([O-])c2ccccc2[n+]1[O-]`, with 89.1%.
To `COc1ccc(/C=C/C(=O)c2cc3c(N)c(C(=O)Nc4ccccc4Cl)sc3nc2C)cc1` belongs 31.9%.
`Cn1cc(-c2nonc2-c2cn(C)c3ccc(Br)cc23)c2ccccc21`: the growth was 25.8%.
Then `Cc1ccc(-c2nc([P+](c3ccccc3)(c3ccccc3)c3ccccc3)c(Nc3ccccc3)o2)cc1`, with -27.8% (active); and `COc1ccc(Cl)cc1Nc1nc(C(F)(F)F)ccc1C(=O)N/N=C/c1ccc(N(C)C)cc1`, with 116%.
As to `CCOC(=O)n1cc(-c2nonc2-c2cn(C)c3ccc(OC)cc23)c2cc(F)ccc21`, the growth was 52.2%.
On to `COc1ccc(C/C(C)=C(/c2ccc(OCCN3CCCCCC3)cc2)c2ccc(OC(=O)c3ccccc3)cc2)cc1`, for which the growth was 104%.
With `COc1ccc(CN2CCc3c(Cl)nc(N)nc3C2=O)c(OC)c1`, the growth was 23.4% [100 µM].
To `CCCc1cc(C(N)=S)ccn1` belongs 96.1%; to `O=C(CCCOc1ccc(Br)cc1)Nc1ncc(Cc2ccc(F)cc2)s1`, 37%.
Regarding `CCOC(=O)C(=Cc1ccc(C#N)cc1)C(=O)OCC`, the growth was 48.6%.
Then `NS(=O)(=O)OCC1OC(n2cnc3cncnc32)C(O)C1O` (stereo not given), with -34.9% [0.1 µM] (active) and 8.16% [0.1 µM] (active); and `O=C(O)c1ccccc1Cc1ccc(F)c2ccccc12`, with 94.9% and 100%.
`COc1ccc2c(O)c(/C=C3\N=Nc4nc(C)ccc43)oc2c1CC1CCNCC1`: the growth is 83.1%.
For `O=C1c2cc3c(cc2-c2c1c1ccc(Cl)cc1c(=O)n2CCCn1ccnc1)OCO3`, the growth is 9.62% (active).
To `COc1ccc(Oc2nc(Nc3ccc(N4CCOCC4)cc3)ncc2NC(=O)c2cccc(C(F)(F)F)c2)cc1` belongs 88.9%.
Turning to `Clc1ccc2c(c1)N(c1ncnc3ccc(-c4cnc5[nH]ccc5c4)cc13)CC2`, the growth is 31.4%.
With `N=C1/C(=C2\NC3C=CC=CC3S2)C(c2ccc(Cl)cc2)C2C(=O)N(c3ccccc3)C(=S)N12` (stereo not given), the growth was 99.6%.
Then `Nc1nc(Nc2cccnc2)sc1C(=O)c1ccccc1F`, with -3.89% (active).
Regarding `O=C([C@H]1C[C@H]1c1ccc(S(F)(F)(F)(F)F)cc1)N1CCN(c2cc(Cl)ccc2C(F)(F)F)CC1`, the growth was 67.3%.
Consider `CCCCC1COc2cccc3c2N1C=C/C3=C\C(=O)N(C)c1cccc(Cl)c1` (stereo not given), for which the growth was 78.9%.
Consider `CCN(c1cc(-c2ccc(CN3CCC(/C=C/S(=O)(=O)c4ccccc4)CC3)cc2)cc(C(=O)NCc2c(C)cc(C)[nH]c2=O)c1C)C1CCOCC1`, for which the growth was 51.4%.
Turning to `O=C(c1ccc(Nc2nccc(NCCCNc3ccnc4cc(Cl)ccc34)n2)cc1)N1CCCCC1`, the growth was 89.9%.
For the compound `Nc1nc(Cl)nc2c1ncn2C1OC(CO)C(O)C1O` (stereo not given), the growth is 25.9% and 41%.
Regarding `Cc1ccc(NC(=O)N/C(N)=N/c2nc(=O)c3ccccc3s2)cc1`, the growth was 86.9%.
To `CCN1CCN(C(=O)[C@]23CC[C@@H](C)[C@H](C)[C@@H]2C2=CC[C@@H]4[C@@]5(C)CCC(=O)C(C)(C)[C@@H]5CC[C@@]4(C)[C@]2(C)CC3)CC1` belongs 23.8%.
With `CC(C)(C)CC(N)=O`, the growth was 94.4%.
